Source: PubChem BioAssay (National Center for Advancing Translational Sciences (NCATS))
Rows were chosen to be rich in hits. Some 19% of all compounds tested hit in one or more screens of this group.
TDP1 cell noCPT: qHTS for Inhibitors of human tyrosyl-DNA phosphodiesterase 1 (TDP1): qHTS in cells in absence of CPT. Potency, µM (series often up to 46.2 µM), without a hit: at the top dose activity change, negative = growth inhibition, most hits filed as inhibitors. DT40 Tdp1-/- hTDP1 cells, no CPT, ATP luminescence, 48 h. 420,000 compounds, 15% hits. AID 686978, 2013; note: nearly all actives have a fitted effect of over 55% in size
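Stably hTDP1-transfected Tdp1-null chicken DT40 cells were treated with library compounds minus camptothecin and grown for at least 48 hr at 37 °C, after which cellular ATP was quantified by luminescence.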
KB-3-1 tox: KB-3-1 parental cell cytotoxicity; 400,000 compounds, 1.4% hits; KB-3-1 viability, CellTiter-Glo ATP luminescence, 72 h; Potency, µM (series often up to 46.1 µM), most hits filed as cytotoxic; note: nearly all actives have a fitted effect of over 60% in size
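Screening of KB-3-1 cells (DMEM, 10% FBS, phenol-red free) ran from lowest to highest compound concentration; after 72 h at 37 °C viability was read luminescently and curves fitted.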
DT40 TDP1 CPT: DT40-hTDP1 cell growth loss with CPT | 420,000 compounds, 12% hits | AID 686979 | Potency, µM (top dose mostly 46.2 µM), for inactives: at the top dose activity change, negative = growth inhibition, usual class: inhibitors | chicken DT40 Tdp1-/-;hTDP1 cells + 20 nM CPT, ATP luminescence, 48 h; note: nearly all actives have a fitted effect of over 55% in size
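Chicken DT40 Tdp1-/- cells stably complemented with human TDP1 were seeded at 400 cells/well in medium containing 20 nM camptothecin, exposed to pin-transferred compounds, and grown at 37 °C for at least 48 hr. Viability was read as ATP luminescence.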
HT1080NT lethal: kills 2HG-producing HT-1080-NT fibrosarcoma cells | HT-1080-NT fibrosarcoma viability, CellTiter-Glo ATP luminescence, 48 h | Potency, µM (highest dose often 46.1 µM), for the others: top-dose activity, negative = less viability, hits mostly cytotoxic | 360,000 compounds, 1.6% hits | AID 686970;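 note: NT is the 2HG producing partner of a matched IDH1 knockdown line; 0% = DMSO-treated cells and -100% = media-only wells without cells; nearly all actives have a fitted effect of over 55% in size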
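750 cells/well, RPMI + 5% FBS; 2 h settle, compound pin-transfer, 48 h at 37 degrees C. CellTiter-Glo 10 min RT, luminescence. Normalized to DMSO and media-only wells.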
KB-V1 cytotox: KB-V1 MDR subline cytotoxicity; KB-V1 MDR cells viability, CellTiter-Glo, 72 h; Potency, µM (titrated, usually from 46.1 µM), actives largely listed as cytotoxic; 400,000 compounds, 3.4% hits; AID 1347076; note: nearly all actives have a fitted effect of over 60% in size
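KB-V1 MDR subline cells in DMEM (phenol-red free, 10% FBS) exposed to compounds in qHTS concentration series for 72 h at 37 degrees C. Viability read by CellTiter-Glo luminescence; concentration-effect curves fitted after normalization and correction.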
HT1080 IDH1KD tx: kills HT-1080 cells with IDH1 knockdown; HT-1080 IDH1 knockdown viability, ATP luminescence, 48 h; Potency, µM (series often up to 46.1 µM), inactives show top-dose activity, negative = toxicity, hits mostly cytotoxic; 360,000 compounds, 2% hits; AID 686971;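 note: 0% = DMSO wells and -100% = cell-free medium wells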
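Luminescent ATP read-out (CellTiter-Glo, 10 min at room temperature) after 48 h compound exposure at 37 °C gave viability of IDH1-knockdown HT-1080 cells. Activity was normalised to DMSO and cell-free wells, then fitted as concentration-response curves.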
Starred values were filed as active, the others as inactive; i = inactive; ? = inconclusive; . = not tested or not shown; ! = a repeat was not active; [ ] = dose if it differs, or a comment. Calls come from the whole dose curve; as a rule, active = well fitted curve in the direction sought with a large enough effect; inconclusive = small, poorly fitted or top-dose-only effect, or another doubt; inactive = no such curve, though single readings can be large; an effect the other way counts as inactive or inconclusive. Unless noted, % is set by controls: 0 for no effect and ±100 for the full control effect; potency is the fitted concentration of half-maximal effect.

SMILES | TDP1 cell noCPT | KB-3-1 tox | DT40 TDP1 CPT | HT1080NT lethal | KB-V1 cytotox | HT1080 IDH1KD tx
COCCOC(=O)C1=C(C)NC2=C(C(=O)CC(C)(C)C2)C1c1cc2c(cc1Br)OCO2 (stereo not drawn) | -2% | i | -23% | 0% | i | 0%
CCOC(=O)N1CCN(C(=S)NC(=O)c2ccc(F)c(F)c2)CC1 | 15µM* | i | ? | 0% | i | 2%
Cc1ccc(C)c(-n2sc3ccc(F)cc3c2=O)c1 | 3.7µM* | i | 3.3µM* | 21µM* | i | ?
c1cc2c(cc1CN1CCN(C3CCCCCC3)CC1)OCO2 | -1% | i | -17% | -1% | i | -4%
COc1ccc(CNC(=O)C2CCCN(S(=O)(=O)c3ccc4c(c3)CCCN4C(C)=O)C2)cc1 (stereo not drawn) | 10µM* | 21µM*! | 15µM* | -8% | i | -2%
CCCCN1CCCCC1(C)C(=O)NCc1cccs1 (stereo not drawn) | 4% | i | -2% | 20% | i | 4%
CC(C)CCNC(=O)C1CCN(c2nc3ccc(Cl)cc3[nH]2)CC1 | ? | i | ? | . | i | .
CCCCCCn1c(N2CCN(c3ccccc3)CC2)nc2c1c(=O)[nH]c(=O)n2C | ? | ? | 23µM* | -16% | ? | ?
CC(C)N(CC(=O)Nc1ccc(Cl)cc1C(F)(F)F)C(=O)CCl | 6.5µM* | i | 21µM* | 6.5µM* | ? | 6.5µM*
COc1ccccc1N1CCN(C(c2ccccc2)c2nnnn2Cc2ccccc2)CC1 (stereo not drawn) | 16µM* | ? | 14µM* | . | i | .
CC1NC(C)(C)Cc2c1ccc1ccccc21 (stereo not drawn) | 1% | i | -3% | -15% | ? | -29%
COc1ccc(-n2c(CNC(=O)c3cccc(OC)c3OC)nnc2SC)cc1 | -13% | . | -1%[9.04 µM] | . | . | .
COc1ccc(NC(=O)c2cccc(S(=O)(=O)N3CCCCC3)c2)c(OC)c1 | -19% | i | ? | 0% | ? | -7%
COc1cc2ncc3c(-c4ccccc4)nn(-c4ccc(C)cc4)c3c2cc1OC | 16µM* | i | 16µM* | . | ? | .
NC(Cc1ccc(C(F)(F)F)cc1)c1csc(Nc2nccc(C(F)(F)F)n2)n1 (stereo not drawn) | ? | ? | ? | ? | 23µM* | ?
CC(=O)c1cccc(NC(=O)c2c(N3CCCC3=O)c3cc(F)ccc3n2C)c1 | . | i | . | . | ? | .
CCOC(=O)c1cc(-c2ccccc2)n(CCC(=O)Nc2cc(OCC)ccc2OCC)c1C | ? | i | 16µM* | . | i | .
CC(C)(C)c1ccc(-c2nc(SCC(=O)Nc3ccc(Cl)cc3)[nH]c(=O)c2C#N)cc1 | -5% | . | -24% | . | . | .
CC(NC(=O)c1ccc(Cn2cc([N+](=O)[O-])cn2)o1)c1ccccc1 (stereo not drawn) | -8% | i | -3% | -5% | i | 7%
CCOC(=O)c1[nH]c2ccc(Br)cc2c1NC(=O)CCN1CCCC(C)(C)C1 | 26µM* | i | ? | -12% | 3.3µM* | -17%
CC(=O)OCCSc1c(-c2ccccc2)c2cc(Cl)ccc2[nH]c1=O | ? | i | -27% | -1% | 23µM* | -2%
Cc1ccc(S(=O)(=O)/N=C(/Nc2c(C)cccc2C)c2ccccc2)cc1 | 1.6µM* | i | -69% | 3% | i | 2%
